Out of some 39,000 compounds screened, about 3,300 (8.5%) were called active. What follows is part of a selection rich in actives, with near analogues and random picks from the rest.
System: HepG2
Assay: cytotoxicity call (relative viability < 0.9)
Conditions: 10 µM

Compound	cytotoxicity call
C[C@@H]1CN([C@@H](C)CO)C(=O)c2cc(C#CCN(C)C)cnc2O[C@H]1CN(C)Cc1ccc(C(=O)O)cc1	inactive
O=C(C[C@@H]1CC[C@H]2[C@@H](COC[C@@H](O)CN2Cc2cc(F)ccc2F)O1)N[C@H]1CCN(Cc2ccccc2)C1	inactive
O=C(NCCN1CCOCC1)[C@]1(CCS(=O)(=O)c2ccccc2)N=C(c2ccc(OCCCO)cc2)O[C@@H]1c1ccccc1	inactive
C[C@@H]1CN([C@@H](C)CO)C(=O)CCCn2nncc2CO[C@H]1CN(C)C(=O)Nc1ccc2c(c1)OCO2	inactive
C[C@@H]1CN([C@@H](C)CO)S(=O)(=O)c2ccc(C#Cc3ccc(F)cc3)cc2O[C@@H]1CN(C)C(=O)CN(C)C	inactive
COCC#Cc1cnc2c(c1)C(=O)N([C@H](C)CO)C[C@H](C)[C@H](CN(C)S(=O)(=O)c1ccccc1)O2	inactive
O=C(CO)c1ccccc1	inactive
COc1ccc(C(=O)Nc2cccc(CN3C(=O)[C@]4(O[C@H](CC(=O)N5CCC[C@H]5CO)[C@@H]([Si](C)(C)c5ccc(OC)cc5)[C@@H]4C)c4ccccc43)c2)cc1	inactive
COc1cccc(S(=O)(=O)N(C)C[C@@H]2Oc3ncc(C#CCC(C)C)cc3C(=O)N([C@H](C)CO)C[C@H]2C)c1	inactive
COc1ccc(CN(C)C[C@@H]2Oc3ccc(NC(=O)Nc4cccc5ccccc45)cc3C(=O)N([C@H](C)CO)C[C@H]2C)cc1	inactive
Cc1cc(OCc2nnc(SC3CCCC3)n2-c2cccnc2)ccc1-c1ccc(S(C)(=O)=O)cc1	active
CCCN(C)C[C@H]1OCCCC[C@H](C)Oc2ccc(NC(=O)Nc3cccc4ccccc34)cc2C(=O)N([C@@H](C)CO)C[C@H]1C	inactive
COc1ccc(C#Cc2ccc3c(c2)[C@]2(C(=O)N3)[C@H](c3ccccc3OCCO)N3[C@H](c4ccccc4)[C@H](c4ccccc4)OC(=O)[C@H]3[C@@H]2C(=O)N2CCN(c3ncccn3)CC2)cc1	active
Cc1noc(C)c1NC(=O)Nc1ccc2c(c1)C(=O)N([C@H](C)CO)C[C@H](C)[C@H](CN(C)CC1CCCCC1)OCCCC[C@@H](C)O2	inactive
CC1=CC(=O)c2ccccc2C1=O	active
COc1cccc(S(=O)(=O)Nc2ccc3c(c2)C(=O)N(C)C[C@H](OC)[C@H](C)CN(C(=O)Cc2cccnc2)[C@@H](C)CO3)c1	inactive
Cc1noc(C)c1NC(=O)Nc1ccc2c(c1)C(=O)N([C@H](C)CO)C[C@H](C)[C@@H](CN(C)C(=O)Nc1c(C)noc1C)OCCCC[C@@H](C)O2	inactive
O=C1CN(N=Cc2ccc([N+](=O)[O-])o2)C(=O)N1	active
O=S1(=O)CC[C@H](N[C@H]2CCS(=O)(=O)C2)C1	inactive
C[C@H]1CN([C@@H](C)CO)C(=O)c2cccc(NS(=O)(=O)c3ccc(Cl)cc3)c2O[C@H]1CN(C)Cc1ccc(-c2ccccc2)cc1	inactive
C[C@@H]1CCCCO[C@H](CN(C)S(=O)(=O)c2cccs2)[C@@H](C)CN([C@H](C)CO)C(=O)c2cc(NC(=O)Nc3ccccc3)ccc2O1	inactive

Compound	cytotoxicity call
NCc1cccc2c1OCC2	inactive
C[C@@H]1CCCCO[C@@H](CN(C)C(=O)C2CCCCC2)[C@@H](C)CN([C@H](C)CO)C(=O)c2cc(NC(=O)c3ccncc3)ccc2O1	inactive
C[C@H](CO)N1C[C@H](C)[C@@H](CN(C)S(=O)(=O)c2cn(C)cn2)Oc2cc(Br)ccc2S1(=O)=O	inactive
O=C(C[C@@H]1CC[C@H]2[C@@H](COC[C@@H](O)CN2Cc2ccccc2F)O1)N[C@@H]1CCN(Cc2ccccc2)C1	inactive
O=C([O-])C=CC(=O)[O-].[Fe+2]	inactive
C[C@@H]1CN([C@H](C)CO)C(=O)c2cc(NS(=O)(=O)c3cccs3)ccc2O[C@@H](C)CCCCO[C@@H]1CN(C)Cc1ccc(C(=O)O)cc1	inactive
C[C@H]1CN([C@@H](C)CO)C(=O)c2cc(NC(=O)NC3CCCCC3)ccc2O[C@H]1CN(C)C(=O)Nc1ccc(C(F)(F)F)cc1	inactive
C=CCC[C@H](Cc1ccc(F)cc1)C(=O)O[C@@H](CNC(=O)[C@@H](CC=C)CC(=O)N(CCO)Cc1ccccc1)c1ccccc1	active
Cc1noc(C)c1NC(=O)Nc1ccc2c(c1)C(=O)N([C@H](C)CO)C[C@H](C)[C@H](CN(C)S(C)(=O)=O)O2	inactive
Cc1ccc(S(=O)(=O)N2C[C@H](O)COC[C@H]3O[C@H](CC(=O)NCCCN(C)C)CC[C@@H]32)cc1	inactive
C[C@@H]1CN([C@H](C)CO)C(=O)c2cc(NS(=O)(=O)c3ccc(Cl)cc3)ccc2O[C@@H](C)CCCCO[C@H]1CN(C)C(=O)C1CCCCC1	active
COc1cc2c(cc1OC)-c1c(oc3cc4c(cc3c1=O)CCO4)CO2	inactive
C[C@H]1CN([C@@H](C)CO)S(=O)(=O)c2ccc(-c3ccc(C(=O)N(C)C)cc3)cc2O[C@@H]1CN(C)C(=O)C1CCOCC1	inactive
C[C@H]1CN([C@@H](C)CO)C(=O)Cc2cc(NS(C)(=O)=O)ccc2O[C@@H]1CN(C)Cc1ccc(C(F)(F)F)cc1	inactive
COc1ccc(NC(=O)N(C)C[C@H]2OCCCC[C@H](C)Oc3ccc(NC(=O)Cc4ccccc4)cc3C(=O)N([C@H](C)CO)C[C@H]2C)cc1	inactive
C[C@H](CO)N1C[C@H](C)[C@@H](CN(C)Cc2ccc(-c3ccccc3)cc2)Oc2ccc(NC(=O)C3CCCCC3)cc2C1=O	inactive
C[C@H](CO)N1C[C@H](C)[C@@H](CN(C)C(=O)Nc2ccc3c(c2)OCO3)Oc2ccc(NC(=O)Nc3cccc4ccccc34)cc2C1=O	inactive
COc1ccc(NC(=O)Nc2ccc3c(c2)C(=O)N([C@H](C)CO)C[C@H](C)[C@@H](CN(C)C(=O)Cc2ccccc2)OCCCC[C@@H](C)O3)cc1	inactive
CC(C)N1C[C@H](C)[C@@H](CN(C)Cc2ccc(Oc3ccccc3)cc2)Oc2c(cccc2-c2nn[nH]n2)C1=O	inactive
C[C@@H]1CCCCO[C@@H](CN(C)Cc2ccccc2)[C@@H](C)CN([C@H](C)CO)C(=O)c2cc(NC(=O)CCCCCC(=O)Nc3ccccc3N)ccc2O1	inactive
C[C@H]1CCCCO[C@@H](CN(C)C(=O)Nc2ccc(F)cc2)[C@@H](C)CN([C@@H](C)CO)C(=O)c2cc(NC(=O)Nc3ccc(C(F)(F)F)cc3)ccc2O1	inactive

Reference: the antibiotic and cytotoxicity screens of Wong et al. (2023)
